Screening results deposited in PubChem BioAssay by National Center for Advancing Translational Sciences (NCATS).
D3 ag – activates the human D3 dopamine receptor. hit rate 0.58% among 410,000. D3R DiscoveRx beta-arrestin cells, luminescence, 90 min. max activation, %. P35462; in the data active = max activation above about 30%; also: 0% is about no effect
Target sequence (P35462 whole entry, looked up): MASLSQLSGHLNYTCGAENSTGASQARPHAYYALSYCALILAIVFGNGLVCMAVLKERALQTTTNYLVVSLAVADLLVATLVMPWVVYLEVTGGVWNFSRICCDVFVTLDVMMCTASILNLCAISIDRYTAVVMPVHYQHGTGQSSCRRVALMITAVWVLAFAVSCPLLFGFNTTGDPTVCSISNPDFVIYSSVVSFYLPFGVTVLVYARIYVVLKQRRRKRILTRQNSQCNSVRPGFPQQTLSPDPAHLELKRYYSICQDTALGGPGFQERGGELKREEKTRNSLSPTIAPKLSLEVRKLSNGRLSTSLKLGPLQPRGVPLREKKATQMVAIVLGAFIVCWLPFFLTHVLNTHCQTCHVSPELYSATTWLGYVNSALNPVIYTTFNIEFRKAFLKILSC
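Agonist mode: compounds and dopamine controls were applied to plated cells for 90 min at 37 degrees C after an overnight attachment at 1500 cells/well. Luminescent read-out followed 30 - 60 minutes at room temperature with DiscoveRx detection reagent.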
DRD3 antagonist – blocks the human D3 dopamine receptor; hit rate 2.5% among 360,000; P35462; D3R cells, DiscoveRx beta-arrestin luminescence, antagonist mode; hits give low values; max response, negative = inhibition, %; in the data active = max response below about -50%; inconclusive = no clear call, values can overlap the other calls; also: % is scaled to controls: 0 for no effect and ±100 for the full control effect
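Cells expressing the human receptor were seeded at 1500 cells/well, incubated overnight at 37 degrees C in 5% CO2, then exposed to library compounds with dopamine controls for 90 minutes at 37 degrees C before luminescent detection.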
DT40 TDP1 no CPT – qHTS for Inhibitors of human tyrosyl-DNA phosphodiesterase 1 (TDP1): qHTS in cells in absence of CPT; hit rate 15% among 420,000; Potency, µM (top dose mostly 46.2 µM), inactives show top-dose activity change, negative = growth inhibition, actives largely listed as inhibitors; AID 686978, 2013; DT40 Tdp1-/- hTDP1 cells, no CPT, ATP luminescence, 48 h; also: potency is read from the fitted curve at half-maximal effect; % is scaled to controls: 0 for no effect and ±100 for the full control effect; nearly all actives have a fitted effect of over 55% in size
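DT40 Tdp1-/-;hTDP1 cells, no CPT (DMSO vehicle only), 400 cells/well; compounds pin-transferred; ≥48 hr, 37 °C; CellTiter-Glo 30 min RT dark, luminescence read.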
TDP1 cell CPT – DT40-hTDP1 cell growth loss with CPT. chicken DT40 Tdp1-/-;hTDP1 cells + 20 nM CPT, ATP luminescence, 48 h. AID 686979. hit rate 12% among 420,000. Potency, µM (doses to about 46.2 µM), without a hit: at the highest dose activity change, negative = growth inhibition, usual class: inhibitors; also: potency is read from the fitted curve at half-maximal effect; % is scaled to controls: 0 for no effect and ±100 for the full control effect; nearly all actives have a fitted effect of over 55% in size
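Chicken DT40 Tdp1-/- cells stably complemented with human TDP1 were seeded at 400 cells/well in medium containing 20 nM camptothecin, exposed to pin-transferred compounds, and grown at 37 °C for at least 48 hr. Viability was read as ATP luminescence.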
ClpP mod – qHTS Assay for Activators of ClpP. purified B. subtilis ClpP, FRET peptide cleavage, 20 min. hit rate 1.9% among 340,000. Potency, µM (highest dose often 57.5 µM), for the others: top-dose activity change, negative = active. ATP-dependent Clp protease proteolytic subunit (Bacillus subtilis (strain 168)), P80244; active = well fitted falling curve with a large enough effect; inconclusive = small, poorly fitted or top-dose-only effect; inactive = no such curve, though single readings can be large or run the other way; also: potency is read from the fitted curve at half-maximal effect; the source files actives as falling curves though it sought activators and does not explain the sign; nearly all actives have a fitted effect of over 65% in size
Target sequence (P80244 whole entry, looked up): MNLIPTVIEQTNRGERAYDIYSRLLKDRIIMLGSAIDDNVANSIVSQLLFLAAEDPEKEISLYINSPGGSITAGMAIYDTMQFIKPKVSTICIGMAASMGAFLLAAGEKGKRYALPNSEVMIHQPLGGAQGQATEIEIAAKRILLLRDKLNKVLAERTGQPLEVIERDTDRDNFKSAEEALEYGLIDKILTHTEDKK
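Purified B. subtilis ClpP, 10 microg/mL final in Tris/HCl pH8 with KCl, BSA, glycerol and Tween-20, cleaved an Abz/nitrotyrosine-quenched decapeptide. Fluorescence (ex 320, em 430) was read at 0 and 20 min at room temperature. Delta was normalized to 5.8 microM ADEP and DMSO/no-enzyme controls.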
IL-1B inflam inh – inhibitors of inflammasome signaling (IL-1 beta secretion). THP-1 LPS/ATP IL-1B secretion, AlphaLISA, 16 h; hits give low values. activity change, % at 57.5 µM. hit rate 4.7% among 360,000; in the data active = activity change below about -50%; inconclusive = mostly about -30% to -49%; also: % is scaled to controls: 0 for no effect and ±100 for the full control effect
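THP-1 cells pretreated 1 hr with compounds (up to 57.5 uM final), then stimulated with LPS (250 ng/mL final) plus ATP (1.25 mM final); secreted IL-1B measured by AlphaLISA after 16 hr, decreased signal indicating inhibition.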
The depositor's hits bear a star; ? = inconclusive; . = no result given. Rows were chosen to be rich in hits. Some 21% of all compounds tested hit in one or more screens of this group. Unless noted, calls follow the shape of the dose curve; as a rule, active = well fitted inhibition curve with a large enough effect; inconclusive = small, poorly fitted or top-dose-only effect; inactive = flat fitted curve, though single readings scatter.

SMILES | D3 ag | DRD3 antagonist | DT40 TDP1 no CPT | TDP1 cell CPT | ClpP mod | IL-1B inflam inh
CCOCCCNC(=O)/C(C#N)=C/c1ccc(-c2ccc(S(=O)(=O)N3CCOCC3)cc2)o1 | -1 | 11 | 8.2µM* | 12µM* | -7% | 5
COCCN(C(=O)CSc1nc(N)cc(=O)[nH]1)c1c(N)n(Cc2ccccc2)c(=O)[nH]c1=O | -11 | -9 | 3% | 16% | . | 12
COc1nc(NCCO)nc(Nc2cc(Cl)ccc2OC)n1 | -4 | -1 | -22% | -16% | -2% | -10
COc1ccc(-c2noc(C(C)NC(=O)c3ccco3)n2)cc1OC (configuration not stated) | 3 | -11 | -4% | -2% | . | 29
CC1CCCC(NC(=O)Cn2c(Cl)nc3c2c(=O)n(C)c(=O)n3C)C1C (configuration not stated) | 7 | 1 | 21µM* | ? | . | 31
COc1cccc(CN2CCNC(=O)C2CC(=O)NC2CCCCCCC2)c1 (configuration not stated) | -1 | -7 | -23% | -22% | -7% | 8
CC1CCCCN1C(=O)COC(=O)C1CCN(S(=O)(=O)c2c(Cl)cccc2Cl)CC1 (configuration not stated) | 6 | 4 | -18% | -1% | 16µM* | 3
Cc1ccc(NC(=O)CCn2cccn2)cc1Cl | 0 | . | 8% | 9% | 0% | .
Cc1c(CC(=O)NCCc2ccccc2F)c(=O)oc2c(C)c3occ(C(C)(C)C)c3cc12 | 3 | . | 16µM* | 13µM* | ? | .
COc1cc(/C=N/N=C/c2c[nH]c(=O)c(C#N)c2Nc2ccccc2)ccc1O | -5 | -9 | 1% | -10% | 1% | 3
Cc1cc(=O)[nH]c(SCC(=O)Nc2cccc(C(F)(F)F)c2)n1 | -2 | -22 | ? | ? | -1% | 26
CCOC(=O)C1=C(C)NC2=C(C(=O)CCC2)C1c1cn(Cc2ccc(Cl)cc2Cl)nc1-c1ccccc1 (configuration not stated) | -1 | 8 | 21µM* | 16µM* | 28µM* | ?
NC(=O)c1nsc(C(=O)N(c2cccc(F)c2)C(C(=O)NCC2CCCO2)c2c[nH]c3ccccc23)c1N (configuration not stated) | 3 | -2 | -11% | 4% | . | -68*
O=C1C=C(c2ccc(F)nc2)CCC1 | -7 | 10 | 3% | -1% | 2% | 11
CCOc1ccc(NC(=O)CSc2nc3ccccc3nc2N2CCOCC2)cc1 | 3 | -18 | 13µM* | 21µM* | 1% | 3
CCOC(=O)C1CCCN(CC(=O)Nc2nccs2)C1 (configuration not stated) | 1 | 13 | 5% | 21% | -4% | 7
COc1ccc(NC(=O)CSc2nccn2-c2cccc(OC)c2)cc1 | -4 | -1 | -28% | 4% | -2% | -7
CN1C(=O)/C(=C/c2cccc(Cl)c2)Sc2ccc(C(=O)N3CCCC3)cc21 | 39* | 23 | ? | ? | 0% | -2
CN1/C(=C/C(=O)COC(=O)C2COc3ccccc3O2)C(C)(C)c2ccccc21 (configuration not stated) | 0 | 7 | 21µM* | 26µM* | 6% | 10
O=C(Nc1ccc(-c2nc3c(ccc4ccccc43)o2)cc1)c1ccco1 | 46* | 59 | 18µM* | ? | 13µM* | 13
COc1ccc(N2CCN(CC(=O)c3c(C)n(C)c4ccc(OC)cc34)CC2)cc1 | -11 | 9 | 23µM* | 18µM* | . | .
CN(CC(=O)Nc1ccc(Cl)c(C(F)(F)F)c1)C(=O)CC1Sc2ccccc2NC1=O (configuration not stated) | 0 | 11 | 13µM* | 13µM* | 2% | ?
Cn1cc(CN2CCC(C(=O)Nc3cccc(-c4cscn4)c3)CC2)cn1 | -4 | 2 | 2% | -18% | 0% | 28
CCOc1ccccc1OCCN1CCCC1 | -9 | 2 | -11% | -4% | -1% | -8
CCCCn1c(/N=C/c2c[nH]c3ccccc23)nc2ccccc21 | 19 | 12 | 21µM* | ? | -1% | -52*
SMILES | D3 ag | DRD3 antagonist | DT40 TDP1 no CPT | TDP1 cell CPT | ClpP mod | IL-1B inflam inh
Cc1cccc(N=C2NN=C(c3c(C)[nH]c4ccccc34)CS2)c1 | -7 | -10 | ? | ? | 18µM* | ?
CCOc1ccc(C2=Nn3c(nnc3-c3ccccc3OC)SC2)cc1 | -3 | ? | 0.18µM* | 0.21µM* | -1% | 121
Cc1nnc(SC2CC(=O)N(c3ccccc3)C2=O)s1 (configuration not stated) | -4 | -11 | 21µM* | 3.7µM* | -1% | 6
COc1ccc(C(=S)N2CCN(c3ccccc3Cl)CC2)cc1OC | -5 | 0 | 16µM* | ? | 0% | 0
Cc1cc(C)cc(Nc2cc(C)nc3nncn23)c1 | 10 | . | ? | ? | 2% | .
O=C(NC(NCc1cccnc1)C(Cl)(Cl)Cl)c1cccc2ccccc12 (configuration not stated) | -7 | -17 | 15µM* | ? | -8% | 16
CC(C)(C)OC(=O)C(Cl)(C(=O)OC(C)(C)C)c1ccc2nnnn2n1 | -1 | -2 | ? | ? | . | -79*
COc1ccc(-c2nc3ccccc3n2Cc2ccc(C)cc2)cc1 | 0 | ? | ? | 16µM* | ? | -26
CC(C)(C)c1ccc(C(=O)c2c[nH]c(C(=O)NCc3cccnc3)c2)cc1 | -1 | 12 | 16µM* | 18µM* | -1% | -11
NS(=O)(=O)c1ccc(CNC(=O)C(c2ccccc2)c2ccccc2)cc1 | -3 | -13 | -21% | 2% | 0% | 6
CC(=O)OC1CSC2c3ccccc3C(=O)N2Cc2sccc21 (configuration not stated) | 5 | -7 | -2% | -16% | -2% | 11
CCc1ccc(C(=O)N2CCC(c3nc4ccccc4s3)CC2)cc1 | 1 | -26 | ? | ? | -2% | 0
Cc1cccc(/C=C/c2onc(C)c2S(=O)(=O)N2CCC(C(=O)NC(C)C)CC2)c1 | -10 | ? | -23% | ? | -11% | 2
Cc1oc2c(c1C(=O)NCc1ccccc1F)C1=NCCN1C=N2 | -10 | . | -11% | 0% | -5% | .
Cc1sc2nc(C(C)C)nc(SCC(=O)N3c4ccccc4CC3C)c2c1C (configuration not stated) | 2 | 27 | ? | ? | -2% | 25
C/C(CC(=O)NC1CCCCC1)=N\NC(=O)Cc1ccc(-c2ccccc2)cc1 | -4 | -17 | -17% | 3% | . | 12
